Screens deposited in PubChem by several laboratories.
H9c2 protect = modulators protecting cardiomyocytes from myocardial damage; H9c2 cardiomyocytes, H2O2 injury protection, ATPLite, 2 h; protection from H2O2 cell death, % at 20 µM; 0.63% of 360,000 active; AID 588492;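 active = compounds giving at least 50% protection of heart cells from peroxide-induced death in the single-dose screen, raw or plate-pattern-corrected value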;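 note: 0% = DMSO wells with peroxide and 100% = DMSO wells without peroxide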
beta cell repl = inducers of beta-cell replication in MIN6 cells; MIN6 cells proliferation, ATPlite luminescence, 48 h; cells starved in 0.2% serum; 100% = growth in 10% serum; proliferation, % at 10 µM; 0.29% of 330,000 active; AID 2380;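 active = compounds whose signal lies at least 3.5 SD above the mean of all wells on their plate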;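 note: 0% = DMSO-treated cells in low-serum medium and 100% = 10% serum control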
V-ATPase pH = yeast V-ATPase proton transport regulation by pHLuorin | 0.37% of 350,000 active | response, % at 10 µM | S. cerevisiae, pHLuorin cytosolic pH fluorescence; in the data active = response mostly above about 7.3%, no sharp cut-off; inactive = mostly below about 5.4%; note: actives read high
CR mimetic SO = lowers age-related superoxide in aged yeast cells | S. cerevisiae aged cells, superoxide DHE fluorescence; stronger effect = lower value | superoxide response (% of plate mean), % at 10 µM | 0.18% of 330,000 active;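 active = superoxide response under a set limit, about three screen SD below normal, cut at about 65% in these data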;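 note: yeast aged for seven days with compound at 30 °C before DHE staining; 100% = average MFI of all compound-treated wells on the plate with controls excluded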
HSV replic up = HSV replication enhancement; HSV replication augmentation in cells, fold increase; maximum fold increase; 0.005% of 220,000 active; AID 1956; in the data active = maximum fold increase above about 1.5; tested in PC3 cells
p-CIP stab down = lowers stability of the mouse p/CIP coactivator protein; F442A p/CIP-EGFP cells, EGFP fluorescence, 16 h; Q05BA5; AID 1984; 0.01% of 290,000 active; decrease of EGFP signal, % at 10 µM;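 active = EGFP signal decrease of at least 30% at 10 µM or well 3 SD below plate mean, unless failing retest; inactive = the rest, including hits failing retest or dose response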
Target sequence (Q05BA5 1-1403): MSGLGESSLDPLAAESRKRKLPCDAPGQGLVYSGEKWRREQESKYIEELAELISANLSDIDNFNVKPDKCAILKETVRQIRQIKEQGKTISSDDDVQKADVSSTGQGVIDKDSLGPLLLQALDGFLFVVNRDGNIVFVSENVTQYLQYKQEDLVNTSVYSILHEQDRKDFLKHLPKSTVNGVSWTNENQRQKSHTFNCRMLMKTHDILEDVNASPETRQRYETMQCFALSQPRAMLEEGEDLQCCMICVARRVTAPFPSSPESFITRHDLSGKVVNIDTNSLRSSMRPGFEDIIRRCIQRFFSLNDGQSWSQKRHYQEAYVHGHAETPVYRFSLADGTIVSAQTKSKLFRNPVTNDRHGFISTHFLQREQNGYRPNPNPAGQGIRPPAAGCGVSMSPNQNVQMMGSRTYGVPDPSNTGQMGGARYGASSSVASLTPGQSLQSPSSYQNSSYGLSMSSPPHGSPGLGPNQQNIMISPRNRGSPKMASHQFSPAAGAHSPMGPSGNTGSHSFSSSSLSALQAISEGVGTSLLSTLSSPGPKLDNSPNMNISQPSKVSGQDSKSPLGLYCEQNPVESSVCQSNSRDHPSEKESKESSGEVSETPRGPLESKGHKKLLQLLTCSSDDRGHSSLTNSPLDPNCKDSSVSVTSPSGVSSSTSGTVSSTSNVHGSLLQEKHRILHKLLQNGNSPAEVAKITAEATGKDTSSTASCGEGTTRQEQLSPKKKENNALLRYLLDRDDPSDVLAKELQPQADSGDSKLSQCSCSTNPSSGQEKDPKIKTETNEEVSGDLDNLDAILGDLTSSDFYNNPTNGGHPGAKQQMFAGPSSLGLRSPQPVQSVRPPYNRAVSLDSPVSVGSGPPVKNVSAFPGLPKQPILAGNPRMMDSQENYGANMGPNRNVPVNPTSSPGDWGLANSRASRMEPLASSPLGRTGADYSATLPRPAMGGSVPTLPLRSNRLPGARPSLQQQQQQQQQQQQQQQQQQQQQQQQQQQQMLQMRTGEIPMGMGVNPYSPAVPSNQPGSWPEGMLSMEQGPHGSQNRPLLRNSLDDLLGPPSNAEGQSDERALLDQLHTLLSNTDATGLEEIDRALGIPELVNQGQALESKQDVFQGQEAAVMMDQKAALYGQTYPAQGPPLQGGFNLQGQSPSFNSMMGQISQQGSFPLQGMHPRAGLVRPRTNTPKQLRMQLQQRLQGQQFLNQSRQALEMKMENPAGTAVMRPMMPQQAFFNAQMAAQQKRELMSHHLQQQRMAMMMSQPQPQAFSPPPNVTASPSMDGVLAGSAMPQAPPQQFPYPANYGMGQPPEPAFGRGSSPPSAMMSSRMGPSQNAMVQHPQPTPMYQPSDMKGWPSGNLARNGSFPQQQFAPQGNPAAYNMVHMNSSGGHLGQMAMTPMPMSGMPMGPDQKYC
V-ATPase pH SP = modulates yeast V-ATPase proton transport; 2% of 980 active; response, % at 10 µM; S. cerevisiae pHLuorin cytosolic pH; shares compounds with V-ATPase pH; in the data active = response above about 24%;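 note: plate controls were vehicle wells for no effect and positive control wells for full effect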
The depositor's hits bear a star; i = inactive; . = no result shown. Compounds with a hit are over-represented: about 1.4% of the library has one in this group of screens.

SMILES | H9c2 protect | beta cell repl | V-ATPase pH | CR mimetic SO | HSV replic up | p-CIP stab down | V-ATPase pH SP
Cn1c2ccc(F)cc2c2nnc(SCC(=O)Nc3cccc(O)c3)nc21 | -4 | -3 | 11* | 102 | . | 6 | -1
CCN(CC(=O)NCc1ccc(F)cc1)C(=O)c1ccc(COc2ccccc2)cc1 | -2 | -2 | 3 | 116 | . | -21 | .
O=C(c1ccc(Br)c([N+](=O)[O-])c1)N1CCN(Cc2ccccc2)CC1 | 1 | -4 | -1 | 124 | . | 0 | .
Cc1ccc(S(=O)(=O)N2CCN(c3ccccc3)CC2)cc1C(N)=O | 3 | -3 | 9.8* | 102 | i | -5 | -1
CC(C)(C)c1cc(C(=O)N/N=C/c2cc3c(cc2Br)OCO3)n[nH]1 | 4 | -3 | 11* | 105 | . | 4 | 6
CCC/C=C/c1ccc(CN2C(CC(C)C)C(=O)N(Cc3cn(CCC4OCCO4)nn3)CCS2(=O)=O)cc1 (configuration not stated) | -4 | . | 9.2* | . | . | . | -3
CCOC(=O)c1nc2ccccc2c(=O)[nH]1 | 5 | -3 | -1 | 95 | i | -19 | -1
Cc1ccc(C(=O)Nc2ccccc2OC(F)F)cc1 | -3 | -1 | 0 | 96 | i | 1 | .
Cc1ccc(C)c(SCC(=O)NC2CCS(=O)(=O)C2)c1 (configuration not stated) | -4 | 0 | 12* | . | . | . | -4
CCc1ccccc1N(C)S(=O)(=O)c1ccc2[nH]cc(C(=O)N3CCc4ccccc43)c(=O)c2c1 | 8 | -2 | 22* | 100 | i | 11 | 8
Cc1cccc2c1CCCC2=O | 2 | . | 12* | . | . | . | -4
COC(=O)c1ccccc1S(=O)(=O)N1CCC(C(=O)OC(C)C(=O)Nc2ccccc2OC)CC1 (configuration not stated) | 18 | 4 | -2 | 98 | . | . | .
Cc1ccnc(NS(=O)(=O)c2ccc(NC(=O)c3ccc(N4C(=O)CCC4=O)cc3)cc2)n1 | -1 | -1 | 12* | 95 | i | -9 | 3
Cc1sc(NC(=O)Cc2ccc3c(c2)OCO3)nc1-c1ccc2c(c1)CCN2C(=O)c1ccc(F)cc1 | -6 | -1 | 11* | 112 | i | -2 | -1
COc1ccccc1-n1cc(C(=O)NCC(=O)N2CCN(c3ccccc3)CC2)c2ccccc2c1=O | -13 | -4 | -13 | 100 | i | -10 | .
Cc1nc(SCC(=O)NCC2CCCO2)c2c3c(sc2n1)CCCC3 (configuration not stated) | 2 | 1 | 0 | 83 | . | -8 | .
O=C(O)CSc1ccc2nnc(-c3cccnc3)n2n1 | 2 | -1 | 0 | 78 | i | -4 | .
CC(C)CC1C(=O)N(Cc2cn(CCC3OCCCO3)nn2)CCS(=O)(=O)N1Cc1ccc(-c2ccc(F)cc2)cc1 (configuration not stated) | -3 | . | 5.5* | . | . | . | 0
O=c1[nH]c(CN2CCN(c3ccccc3O)CC2)nc2ccccc12 | 14 | 0 | 14* | 100 | i | 4 | 0
CCCCn1c(N)c(N(CC)C(=O)c2cccc(OCc3ccccc3)c2)c(=O)[nH]c1=O | 0 | -3 | 11* | 76 | . | . | 0
CN1CCN(S(=O)(=O)c2cccc(C#N)c2)C(c2ccccc2)C1 (configuration not stated) | -1 | 0 | 12* | . | . | . | 0
Cc1ccc(S(=O)(=O)N2CCCCC2C(=O)N(C)c2ccccc2)cc1 (configuration not stated) | -11 | 3 | -3 | 110 | . | -7 | .
C#Cc1cccc(C(=O)N2CCCC(Nc3cccc(F)c3)C2)c1 (configuration not stated) | -2 | -2 | -3 | 103 | . | -10 | .
Cc1nc(N2CCOCC2)nc(N2CCC(C)CC2)c1[N+](=O)[O-] | 2 | 0 | 1 | 97 | i | 15 | .
O=C(CCSc1ccc(Cl)cc1)NC1CCCCC1 | 7 | 1 | 13* | 97 | . | -12 | -1
SMILES | H9c2 protect | beta cell repl | V-ATPase pH | CR mimetic SO | HSV replic up | p-CIP stab down | V-ATPase pH SP
COc1ccc(C(=S)N2CCN(C)CC2)cc1Br | -2 | 0 | 8.0* | 99 | i | -1 | -1
O=C(CSCc1ccc(F)cc1)N1CCN(c2ccc(F)cc2)CC1 | -3 | 1 | 3 | 91 | i | 8 | .
O=c1c2ccccc2sn1-c1ccccc1 | -44 | -6 | 6 | 105 | i | -13 | .
CCC[C@@H]1CCCO[C@@](C(=O)NCCN2CCOCC2)(C(F)(F)F)C1 | -3 | 1 | -1 | 96 | i | . | .
COC(=O)c1ccc(C2NC(=S)N(c3ccccc3)C(C)=C2C(=O)Nc2ccccc2OC)cc1 (configuration not stated) | 32 | 3 | 11* | 101 | i | 1 | 4
Oc1ccc(-c2cnc3ccccc3n2)cc1 | -7 | 0 | 7 | 81 | . | . | .
Cc1cc2c(c(=O)n1Cc1cccnc1)C(c1ccc(F)cc1)C(C#N)=C(N)O2 (configuration not stated) | 5 | 2 | 12* | 106 | i | -14 | -4
O=C(NCc1ccccc1)c1ccc(CS(=O)(=O)Cc2ccccc2F)o1 | -8 | 0 | -2 | 97 | i | 3 | .
O=C1C=CC(=Nc2ccc3c(c2)Cc2cc(F)ccc2-3)O1 | -3 | . | 12 | . | . | . | 100*
COc1ccc(CC(=O)Nc2cc(S(=O)(=O)N3CCOCC3)ccc2N2CCCC2)c(OC)c1 | 9 | . | 7 | . | . | . | .
O=C(Nc1nc(-c2ccc3c(c2)OCCO3)cs1)c1ccco1 | -2 | -5 | -2 | 96 | . | -6 | .
OCCN(CCO)Cc1csc2ccccc12 | -8 | 0 | 12* | 107 | i | -22 | 0
CCOC(=O)c1sc(NC(=S)NC(=O)c2ccco2)nc1C | -4 | -2 | -5 | 103 | i | 8 | .
CSCCC(NC(=O)COc1ccccc1)C(=O)NCC(C)(C)N1CCOCC1 (configuration not stated) | -1 | . | -1 | . | . | . | .
O=C(CCSc1ccccc1)NC1CCCCCC1 | 2 | -2 | 2 | 100 | i | -13 | .
O=C(COC(=O)/C=C/c1cccc(C(F)(F)F)c1)NCc1ccccc1 | 0 | 0 | -1 | 89 | i | -17 | .
COc1cc2cc(CCO)oc(=O)c2cc1OC | 23 | -1 | -2 | 95 | . | . | .
CC(C)(C)OC(=O)NCc1ccc(CNC(=O)c2[nH]cnc2C(=O)NCC(=O)OCc2ccccc2)cc1 | 39 | -2 | 1 | 97 | . | -12 | .
Clc1cccc(/C=N/N2CCN(Cc3ccccc3)CC2)c1 | -8 | -1 | 14* | 104 | . | 3 | 2
